The source made the active and inactive calls.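 How the source made its calls: active means valid curve fit with half-effect dose at most 10 µM and total binding change across doses of 30 points or more; inactive means the rest.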
The molecules below were run on Ras wt (assay: small GTPase nucleotide-binding inhibition, multiplex panel – biochemical, round 1 SAR, Mg buffer, multiplex flow cytometry, selectivity assay for Cdc42 probe extension project, SAR follow-up (AID 588477)). Conditions: GST-GTPase beads, Bodipy-GTP binding; series mostly up to 100 µM.

outcome, inactive:
COc1ccc(C2CC(c3ccccc3)=NN2c2ccc(S(N)(=O)=O)cc2)cc1 (stereo not drawn)
O=C(C#Cc1ccccc1)c1cccc([N+](=O)[O-])c1
NS(=O)(=O)c1ccc(N2N=C(c3ccccc3)CC2c2ccccc2)cc1 (stereo not drawn)

Source: PubChem BioAssay AID588477 (NMMLSC, 2011)
